Data reported in PubChem BioAssay.
Activity calls are given as the source filed them. Unless noted, no rule for the calls is given here.

Legend:
[1] = resazurin metabolic signal in HepG2 cells – cell-based, resazurin fluorescence, 24 h, PK04 Diversity Set, profiling panel (AID 1172); settings: HepG2 viability, higher = more signal; also: test concentration not given here
[2] = budding yeast growth changes without added modifier – OD600, strain BY4716, 24 h, basal condition, primary screen (AID 1173); settings: S. cerevisiae BY4716 growth, OD600, 24 h; higher = more signal, called active from +8 up or from −8 down
[3] = viability profiling in MM1S myeloma cells – cell-based, resazurin fluorescence, basal, 24 h, PK04 Diversity Set, profiling panel (AID 1174); settings: higher = more signal, called active from +8 up or from −8 down;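 also: MM1S multiple myeloma cell line; test concentration not given here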
[4] = target: Dihydroorotate dehydrogenase (quinone), mitochondrial (Plasmodium falciparum (isolate 3D7)) (UniProt Q08210); assay: inhibition of P. falciparum DHODH – biochemical, C-terminal His tag, absorbance 600 nm, primary screen (AID 1175); settings: PfDHODH enzyme, DCIP absorbance 600 nm; higher = more signal, called active from +8 up or from −8 down;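 also: recombinant parasite enzyme with a five histidine tag at its C terminus; test concentration not given here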
Dihydroorotate dehydrogenase (quinone), mitochondrial (Plasmodium falciparum (isolate 3D7)), sequence (Q08210 whole entry, looked up): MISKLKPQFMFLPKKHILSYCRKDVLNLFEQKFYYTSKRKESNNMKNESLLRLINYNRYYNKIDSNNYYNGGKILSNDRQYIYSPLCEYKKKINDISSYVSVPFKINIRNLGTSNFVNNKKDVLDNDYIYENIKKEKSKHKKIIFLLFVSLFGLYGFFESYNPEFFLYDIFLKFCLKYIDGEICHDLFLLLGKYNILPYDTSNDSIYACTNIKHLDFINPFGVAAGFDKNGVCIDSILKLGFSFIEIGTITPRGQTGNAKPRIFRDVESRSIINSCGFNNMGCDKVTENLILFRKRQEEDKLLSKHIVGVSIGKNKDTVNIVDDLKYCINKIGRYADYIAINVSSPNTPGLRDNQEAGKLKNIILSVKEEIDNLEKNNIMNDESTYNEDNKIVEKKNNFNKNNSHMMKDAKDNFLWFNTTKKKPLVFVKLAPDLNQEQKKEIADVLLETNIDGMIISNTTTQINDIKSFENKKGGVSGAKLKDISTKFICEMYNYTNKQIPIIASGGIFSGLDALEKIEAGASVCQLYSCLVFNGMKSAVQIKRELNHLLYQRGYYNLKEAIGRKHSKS

[5] = inhibition of PAO1 biofilm formation – strain PAO1, LB-PBS medium, absorbance 600 nm, primary screen (AID 1176); also: test concentration not given here; settings: P. aeruginosa PAO1 growth/biofilm, A600, 12 h; higher = more signal
[6] = growth modulation of vineyard yeast isolate – strain RM11-1a, OD600, basal, 24 h, primary screen (AID 1177);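 also: cultures grown under basal conditions with no added stressor; test concentration not given here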; settings: S. cerevisiae RM11-1a growth, OD600, 24 h; higher = more signal, called active from +8 up or from −8 down
[7] = growth of efflux-deficient E. coli DRC39 – strain DRC39, OD650, 24 h, E. coli filamentation inducers, primary screen (AID 1178);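 also: growth measured as culture turbidity by optical density at 650 nm; test concentration not given here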; settings: E. coli DRC39 acrAB, higher = more signal, called active from +8 up or from −8 down
[8] = growth of efflux-deficient E. coli DRC39 – strain DRC39, OD650, 48 h, E. coli filamentation inducers, primary screen (AID 1179);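 also: screen aims at cell division blockers that make cells filament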; settings: E. coli DRC39 delta-acrAB growth, higher = more signal, called active from +8 up or from −8 down
[9] = viability profiling in RPMI8226 myeloma cells – cell-based, resazurin fluorescence, basal, 24 h, PK04 Diversity Set, profiling panel (AID 1180); settings: higher = more signal;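 also: RPMI8826 multiple myeloma cell line at 5000 cells per well; test concentration not given here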
[10] = target: E3 ubiquitin-protein ligase XIAP (Homo sapiens) (UniProt P98170); assay: small molecules binding XIAP protein – biophysical, small-molecule microarray, fluorescence 635 nm, primary screen (AID 1181); settings: higher = more signal;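 also: score merges 667 nm emission and signal to noise over triplicate slides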
E3 ubiquitin-protein ligase XIAP (Homo sapiens), sequence (P98170 whole entry, looked up): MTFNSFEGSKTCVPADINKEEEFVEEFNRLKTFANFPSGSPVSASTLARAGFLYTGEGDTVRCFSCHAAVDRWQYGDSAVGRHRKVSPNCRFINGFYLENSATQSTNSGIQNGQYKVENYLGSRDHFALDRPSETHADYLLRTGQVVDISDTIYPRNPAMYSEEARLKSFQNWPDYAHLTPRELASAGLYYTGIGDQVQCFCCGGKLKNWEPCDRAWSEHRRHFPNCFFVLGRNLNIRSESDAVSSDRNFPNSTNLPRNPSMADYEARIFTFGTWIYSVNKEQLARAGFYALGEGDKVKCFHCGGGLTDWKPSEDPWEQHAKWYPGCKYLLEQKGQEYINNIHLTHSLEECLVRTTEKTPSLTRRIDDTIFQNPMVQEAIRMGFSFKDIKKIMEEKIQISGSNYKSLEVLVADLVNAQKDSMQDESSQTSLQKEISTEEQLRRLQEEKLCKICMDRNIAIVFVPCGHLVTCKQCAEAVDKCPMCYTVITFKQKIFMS

Row | SMILES | z-score [1] | z-score [2] | z-score [3] | composite z-score [4] | z-score [5] | z-score [6] | z-score [7] | z-score [8] | z-score [9] | composite z-score [10]
1 | O=C1C=C[C@@H](O)[C@@H]2[C@@H]3C(=O)N(c4cccc(Oc5ccccc5)c4)C(=O)[C@@H]3CC[C@@H]12 | -0.553 | -1.82 (inactive) | -0.136 (inactive) | -2.96 (inactive) | 0.188 (inactive) | -0.518 (inactive) | 0.318 (inactive) | -1.71 (inactive) | 0.088 | 0.242
2 | CC(=O)OC[C@H]1O[C@@H](ON=C(C)CCN2CCCCc3nc(C)c(C)cc32)[C@H](OC(C)=O)[C@@H](OC(C)=O)[C@@H]1OC(C)=O | -0.077 | -0.436 (inactive) | 0.382 (inactive) | -2.52 (inactive) | -0.679 (inactive) | -1.15 (inactive) | -1.24 (inactive) | -0.816 (inactive) | -0.0356 | 0.0899
3 | COc1ccc(OC[C@@H](CO)OC)cc1 | -0.279 | 0.0175 (inactive) | -0.143 (inactive) | -0.591 (inactive) | -0.364 (inactive) | -0.334 (inactive) | 0.293 (inactive) | 0.178 (inactive) | 0.421 | -0.0344
4 | Cc1ccc2[nH]c3nc(CCCn4ccnc4-c4ccccc4)nnc3c2c1 | -0.256 | -0.104 (inactive) | -1.15 (inactive) | 0.411 (inactive) | 0.0737 (inactive) | -0.212 (inactive) | 0.164 (inactive) | 0.183 (inactive) | -0.976 | -0.119
5 | CCOC(=O)NN=C1C[C@@H](O)[C@@H](O)[C@@H]2[C@@H]3C(=O)N(C[C@@H]4CCCO4)C(=O)[C@@H]3CC[C@H]12 | 0.0254 | 0.197 (inactive) | -0.841 (inactive) | -1.36 (inactive) | -0.495 (inactive) | -0.396 (inactive) | 0.213 (inactive) | 0.626 (inactive) | -0.248 | -0.02
6 | COC(=O)[C@H](C)NC(=O)CCC1CC(OC(=O)NCc2cccc3ccccc23)CC2(CCCC(COC(=O)NCc3cccc(C(F)(F)F)c3)O2)O1 (stereo not given in full) | -0.599 | -0.458 (inactive) | 0.47 (inactive) | -1.5 (inactive) | 0.593 (inactive) | -0.968 (inactive) | -0.289 (inactive) | -0.456 (inactive) | 0.297 | 0.14
7 | CCOC(=O)[C@H](CC(C)C)NC(=O)CCC1CC(OC(=O)NCc2ccc3c(c2)OCO3)CC2(CCCC(COC(=O)NCCOc3ccccc3)O2)O1 (stereo not given in full) | -0.167 | 0.592 (inactive) | 0.691 (inactive) | 0.0657 (inactive) | -0.564 (inactive) | 1.21 (inactive) | -0.0466 (inactive) | -0.875 (inactive) | 0.632 | 0.154
